Rows were chosen to be rich in hits. Some 1.8% of all compounds tested hit in one or more screens of this group.
Fam108B inh = Fam108B inhibition, counter-screen for RBBP9 inhibitors; recombinant Fam108B, FP-Rh probe fluorescence polarization; inhibition, % at 9.51 µM; 300,000 tested, 0.33% active; AID 1947;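 active = inhibition above the screen mean inhibition plus 3 SD, computed separately per campaign, cut at about 18% in these data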;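 also: inhibitors lower polarization as less probe binds the enzyme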
PME-1 primary = PME-1 (human) inhibition; Q9Y570; recombinant PME-1, FP-Rh probe fluorescence polarization; inhibition, % at 5.9 µM; 320,000 tested, 0.53% active;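 active = inhibition above the campaign mean of all compounds plus 3 SD, cut at about 26% in these data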;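 also: competitive labeling of PME-1 active site by serine hydrolase directed probe; inhibitors block probe labeling so polarization falls and inhibition rises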
Target sequence (Q9Y570 whole entry, looked up): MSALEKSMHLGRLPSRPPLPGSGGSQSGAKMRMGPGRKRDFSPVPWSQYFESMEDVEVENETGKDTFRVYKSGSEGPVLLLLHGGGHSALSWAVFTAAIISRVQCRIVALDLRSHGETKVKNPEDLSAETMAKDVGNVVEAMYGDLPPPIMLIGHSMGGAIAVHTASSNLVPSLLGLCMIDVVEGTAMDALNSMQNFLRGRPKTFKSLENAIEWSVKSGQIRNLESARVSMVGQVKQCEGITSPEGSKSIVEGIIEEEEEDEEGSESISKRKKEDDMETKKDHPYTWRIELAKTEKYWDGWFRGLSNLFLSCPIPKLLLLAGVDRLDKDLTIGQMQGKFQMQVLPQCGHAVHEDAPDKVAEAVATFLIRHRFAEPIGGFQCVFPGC
LYPLA1 counter = counter-screen for PME1 inhibitors: inhibitors of human LYPLA1; recombinant LYPLA1, FP-Rh probe fluorescence polarization; inhibition, % at 5.9 µM; AID 2174; 320,000 tested, 0.16% active; O75608;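 active = inhibition above the mean of all tested compounds plus 3 SD, set per campaign, cut at about 14% in these data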;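 also: inhibitors block serine hydrolase probe labeling of LYPLA1 so polarization falls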
GSTO1 inh = GSTO1 inhibition, counter-screen for RBBP9 inhibitors. P78417. recombinant GSTO1, activity-based probe fluorescence polarization. inhibition, % at 5.96 µM. 300,000 tested, 1.1% active. AID 1974;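 active = inhibition above the campaign mean inhibition plus 3 SD, cut at about 35% in these data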
LYPLA2 counter = counter-screen for PME1 inhibitors: inhibitors of human LYPLA2. AID 2177. 320,000 tested, 0.38% active. recombinant LYPLA2, FP-Rh probe fluorescence polarization. inhibition, % at 5.9 µM;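 active = inhibition above the screen-wide mean plus 3 SD, limit set per campaign, cut at about 26% in these data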
Target sequence (O95372 whole entry, looked up): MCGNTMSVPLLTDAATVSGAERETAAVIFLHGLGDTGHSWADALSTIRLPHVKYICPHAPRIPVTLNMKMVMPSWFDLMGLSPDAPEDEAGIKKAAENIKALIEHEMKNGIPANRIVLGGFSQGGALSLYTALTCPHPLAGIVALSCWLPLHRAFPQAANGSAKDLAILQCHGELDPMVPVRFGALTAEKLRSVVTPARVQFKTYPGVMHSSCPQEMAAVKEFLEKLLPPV
PAD4 FP inh = inhibitors of human PAD4; Q9UM07; recombinant PAD4, RCA probe fluorescence polarization; inhibition, % at 6.36 µM; 330,000 tested, 0.41% active; AID 485272;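 active = percent inhibition above a cutoff equal to the mean of all tested compounds plus 3 SD, cut at about 15% in these data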
Of the large screens only hits and unclear results are named; the others gave an inactive call.

COc1cc(/C=N/NC(=O)c2cccc(C)c2)ccc1OCC(=O)Nc1ccccc1	none
CC1(C)O[C@@H]2[C@H](O1)[C@@H](COS(=O)(=O)O)O[C@H]2n1cnc2c(N)ncnc21	none (no result: Fam108B inh, GSTO1 inh)
CCOc1ccc(C=Nc2cccc3ncccc23)cc1	none
COc1ccccc1CNC(=O)CN1C(=O)N(C)C2(CCCCC2)C1=O	none (no result: Fam108B inh, GSTO1 inh)
N#Cc1c(NC(=O)CSc2nc(N)cc(=O)[nH]2)sc2c1CCCCCC2	none
O=C(/C=C/c1ccco1)N(c1ccccn1)c1ccccn1	GSTO1 inh 42.1
O=C(NNc1nc2c(F)cccc2s1)c1cc(=O)c2ccccc2o1	PME-1 primary 54.5
CC(C)N(CC(=O)Nc1ccc(Cl)cc1C(F)(F)F)C(=O)CCl	GSTO1 inh 66.2
CC(OC(=O)c1cccnc1Cl)C(=O)Nc1ccc2c(c1)OCO2 (stereo unspecified)	none (no result: Fam108B inh, PME-1 primary, LYPLA1 counter, GSTO1 inh, LYPLA2 counter)
COc1ccc(NC(=O)CN(C)C(=O)c2sc3cc(Cl)ccc3c2Cl)cc1	none
CC(=O)Nc1ccc(NC(=O)C(C)OC(=O)c2c(NC(C)=O)sc(C)c2C)cc1 (stereo unspecified)	none (no result: Fam108B inh, GSTO1 inh)
COc1ccc(NC(=O)Nc2c(O)ccc3ccccc23)cc1	GSTO1 inh 37.2
CCN(CC)C(=O)Cn1cc(S(=O)(=O)CC(=O)Nc2ccccc2F)c2ccccc21	none
CC(=O)Nc1ccc(N/C=C/C(=O)c2ccco2)cc1	none
CC(=O)c1ccc(-c2ccc(/C=C(/Sc3n[nH]c(C)n3)C(=O)O)o2)cc1	none
Cc1ccccc1/C=N/Nc1ccnc2cc(Cl)ccc12	none
CC(C)(C)N(Cc1ccccc1)C(=O)c1cc2ccccc2o1	none
CCNc1ccc(Br)cc(C(=O)/C=C/c2ccc(Cl)cc2)c1=O	none
Cc1cccc(N2CCN(C(=O)CCC(=O)N3CC(C)Oc4ccc(C)cc43)CC2C)c1 (stereo unspecified)	none
COc1ccccc1C(=O)NCCC(=O)Nc1cccc(S(=O)(=O)N2CCCC2)c1	none (no result: Fam108B inh, GSTO1 inh)
O=[N+]([O-])c1ccc(O)c(/C=N/Nc2ccccc2Cl)c1	none
O=C(CCl)Nc1ccccc1C(=O)NCc1ccccc1	GSTO1 inh 86
O=C1C=C(c2ccc3cc[nH]c3c2)C[C@@H](c2ccc3c(c2)OCO3)C1	none (no result: Fam108B inh, GSTO1 inh)
CC(=O)c1ccc(NC(=O)CC2Nc3cccc4cccc(c34)NC2=O)cc1 (stereo unspecified)	GSTO1 inh 41.0
CC(=O)c1sc(N/N=C\c2ccc(Br)cc2)nc1C	PME-1 primary 26.7
COc1ccc(/C=N/Nc2cc(N3CCCC3)nc(N3CCCC3)n2)cc1	GSTO1 inh 36.5
COc1cccc(C(=O)Nc2ccc3nc(N4CCN(c5ncccn5)CC4)cc(C)c3c2)c1OC	GSTO1 inh 37
COC(=O)c1ccc(NC(=O)Nc2ccc(OC)cc2)cc1	PME-1 primary 28.9
Cc1ccc(NC(=O)C2CCCO2)c(Br)c1 (stereo unspecified)	none
COc1ccc(C(=O)N[C@H](C(=O)NCCCSc2ccccc2)C(C)C)cc1	none (no result: Fam108B inh, PME-1 primary, LYPLA1 counter, GSTO1 inh, LYPLA2 counter)
CCc1ccc2[nH]c(O)c(N=NC3=NC(=O)CS3)c2c1	PME-1 primary 31.6
CCOC(=O)c1ccccc1NC(=O)c1ccccc1SC	none
Oc1ccc(/C=N/Nc2nc(N3CCCC3)nc(N3CCCC3)n2)cc1O	GSTO1 inh 56.1
CCOc1ccc(C2NCCc3cc(OC)c(OC)cc32)cc1OC (stereo unspecified)	none
CCCCOC(=O)c1ccc(NC(=O)Nc2ccc(OC)c(OC)c2)cc1	PME-1 primary 39.8
O=c1[nH]n2c(=O)c3c([nH]c2c1N=Nc1cccc(Cl)c1)CCCC3	PME-1 primary 58.1
Cc1cc(N/N=C\c2ccccc2)nc(-c2ccccc2O)n1	none
COc1ccc2c(-c3ccc(S(N)(=O)=O)cc3)c(-c3ccc(S(C)(=O)=O)cc3)sc2c1	none (no result: Fam108B inh, PME-1 primary, LYPLA1 counter, GSTO1 inh, LYPLA2 counter)
O=C(Nn1cnc2ccccc2c1=O)c1ccccc1Cl	none
COc1ccc(N2CCN(S(=O)(=O)c3ccc4c(c3)NC(=O)C(C)S4)CC2)cc1 (stereo unspecified)	none
COc1ccc(CNC(=O)COC(=O)c2ccc(S(=O)(=O)N3CCCCC3)cc2)cc1	none (no result: Fam108B inh, PME-1 primary, LYPLA1 counter, GSTO1 inh, LYPLA2 counter)
COc1ccc2[nH]c3c(c2c1)CCN1C(=O)C(CC(=O)NCCc2ccccn2)C[C@H](C(=O)N2CCOCC2)[C@@]31CCC1CCCC1 (stereo partly specified)	none (no result: Fam108B inh, PME-1 primary, LYPLA1 counter, GSTO1 inh, LYPLA2 counter)
O=C(NCCCO)Nc1ccc2nc(-c3ccco3)c(-c3ccco3)nc2c1	Fam108B inh 52.3, GSTO1 inh 65.6
CCOc1cc(/C=N/NC(=O)c2cc(C)n(-c3ccc(F)cc3)c2C)ccc1O	none
Cc1ccc(Cn2ccsc2=NC(=O)CCl)cc1	GSTO1 inh 83.8
CCOc1ccc(/C=N/Nc2cc(C)nc(N3CCOCC3)n2)cc1	none
COc1ccc(F)cc1S(=O)(=O)NCCCn1ccnc1	none
O=C(NC1C(=O)NNC1c1ccc(Cl)cc1)c1ccc(F)cc1 (stereo unspecified)	LYPLA2 counter 37
CCc1ccc2c(c1)c(N=NC1=NC(=O)CS1)c(O)n2CC	none
O=C(N[C@@H](Cc1ccccc1)C(=O)OCc1ccccc1)c1ccco1	none (no result: Fam108B inh, PME-1 primary, LYPLA1 counter, GSTO1 inh, LYPLA2 counter)
Cc1cccc(Cc2c(C)nc3c(C(=O)N4CCN(Cc5ccc6c(c5)OCO6)CC4)cnn3c2C)c1	GSTO1 inh 35.2
CCOc1ccc(NS(=O)(=O)c2ccc(C(=O)NNC(=O)c3ccccc3O)cc2)cc1	none
Cc1ccc2sc(NNC(=O)c3cc(=O)c4ccccc4o3)nc2c1C	PME-1 primary 46.0
CCC(C)Nc1nc(N)c([N+](=O)[O-])c(Nc2cc(OC)ccc2OC)n1 (stereo unspecified)	PME-1 primary 28.2
CC(=O)c1c(N=CN(C)C)nc(C)nc1-c1ccccc1	none
Cn1c(=O)oc2cc(S(=O)(=O)N3CCC(C(=O)N4CCN(c5ccccc5)CC4)CC3)ccc21	none
O=C(CCl)Nc1ccc(N2CCCCCC2)cc1	GSTO1 inh 95
COc1cc(OC)c(NC(=S)Nc2cccc(C(C)=O)c2)cc1Cl	none
CCC1(C)Cc2c(sc3nc(NN)n(C)c(=O)c23)CO1 (stereo unspecified)	PME-1 primary 37
CCC(C)CCN1C(Nc2ccccc2)=NC[C@@H]1C (stereo partly specified)	none
Cc1cccc2sc(NNC(=O)c3cc(=O)c4ccccc4o3)nc12	PME-1 primary 47.3
O=C(O)c1ccc2c(c1)C(=O)/C(=C/c1ccccc1)C2=O	GSTO1 inh 56
CCOc1ccc(-c2nnc(N)s2)cc1	none
CCOc1cc(N(CC)CC)ccc1/C=C(/C#N)c1nc2ccccc2[nH]1	PME-1 primary 30
Cc1noc(C)c1NC(=O)Nc1ccc2c(c1)C(=O)N([C@H](C)CO)C[C@H](C)[C@@H](CN(C)S(=O)(=O)c1c(C)noc1C)O2	none (no result: Fam108B inh, PME-1 primary, LYPLA1 counter, GSTO1 inh, LYPLA2 counter)
CSc1nnc(-c2ccco2)c(-c2ccco2)n1	GSTO1 inh 36
COC(=O)CCC(=O)OC1(C)C(=O)C2=CN(Cc3ccc4c(c3)OCO4)C(c3ccc(OC)cc3)=CC2=C(Br)C1=O (stereo unspecified)	none
CCCc1cc(NC(=O)COC(=O)c2ccc(O)cc2O)n(-c2ccccc2)n1	none (no result: Fam108B inh, PME-1 primary, LYPLA1 counter, GSTO1 inh, LYPLA2 counter)
COc1ccc(O)c(/C=N/Nc2nc(C)cc(-c3ccccc3)n2)c1	PME-1 primary 36.2

Source: PubChem
